A selection: hits, their analogues and other compounds. The true share with any hit is near 2.7%.
SKN-1 block: inhibitors of C. elegans SKN-1; inhibition, % at 21.8 µM; AID 624304; 360,000 compounds, 0.49% hits; C. elegans VP596 Pgst-4::GFP/RFP ratio, acrylamide-induced, 24 h;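 active = interference check ratio from 0.5 to 1.5 plus GFP to RFP signal ratio inhibition reaching or exceeding a fixed threshold, cut at about 30% in these data, passing the limit was not always enough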
MPTP block: permeability transition pore inhibition; isolated mouse mitochondria, Ca2+ swelling absorbance, 30 min; inhibition, % at 10 µM; 360,000 compounds, 1.4% hits; AID 602449;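 active = inhibition of 50% or more, scaled per plate between neutral and stimulator controls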
CFTR F508del cor: correctors of CFTR F508del function in bronchial epithelial cells. 350,000 compounds, 0.36% hits. activity (quench increase), % at 7.58 µM. CFBE cells, YFP halide quenching; stimulated with forskolin plus potentiator P3; % fluorescence drop versus neutral controls;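 active = mean added fluorescence quench of at least 8% versus neutral control, with both replicates also reaching 8%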;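 also: cells transiently co-express mutant CFTR-F508del with the halide-sensitive YFP; corrector assay measuring rescue of mutant channel to the surface after 24 h compound exposure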
NRP1-CendR mod: alters CendR peptide binding to human NRP-1. O14786. FAM-RPARPAR peptide binding to NRP-1, fluorescence polarization. inhibition, % at 25 µM. 360,000 compounds, 0.85% hits;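 active = inhibition or corrected inhibition above about 18%, plus a signal ratio from 0.5 to 1.5, limit read from the data, passing the limit was not always enough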
ATG4B inhibitor: ATG4B (human) cysteine protease inhibition | AID 504462 | 340,000 compounds, 0.51% hits | ATG4B cleavage of LC3-PLA2, NBD-HPC fluorescence, 1 h | inhibition, % at 8.33 µM; in the data active = inhibition above about 40%
Target sequence (Q9Y4P1 whole entry, looked up): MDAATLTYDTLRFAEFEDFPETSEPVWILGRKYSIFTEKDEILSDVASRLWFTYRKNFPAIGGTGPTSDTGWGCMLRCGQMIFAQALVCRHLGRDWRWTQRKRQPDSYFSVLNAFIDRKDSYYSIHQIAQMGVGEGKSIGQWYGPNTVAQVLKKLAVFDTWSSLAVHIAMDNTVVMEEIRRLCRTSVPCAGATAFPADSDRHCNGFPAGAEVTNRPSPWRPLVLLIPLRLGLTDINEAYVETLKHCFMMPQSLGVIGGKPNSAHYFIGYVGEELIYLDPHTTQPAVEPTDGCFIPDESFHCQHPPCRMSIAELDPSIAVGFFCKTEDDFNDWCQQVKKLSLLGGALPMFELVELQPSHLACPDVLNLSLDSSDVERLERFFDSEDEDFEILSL
Of the large screens only hits and unclear results are named; the others gave an inactive call.

CN(C)S(=O)(=O)c1ccc(N2CCCC2)c(C(=O)Nc2ccccc2)c1	none
COc1cccc(C(=O)O/N=C(\N)c2ccc([N+](=O)[O-])cc2)c1OC	NRP1-CendR mod 25 (no result: CFTR F508del cor)
CCCCc1nnc(NC(=O)Cc2ccc(OC)c(S(=O)(=O)N3CCOCC3)c2)s1	none
O=C(c1ccccc1)N1C[C@@H]2[C@H](c3ccccc31)[C@H](CO)N2Cc1ccccn1	none (no result: SKN-1 block, MPTP block, NRP1-CendR mod, ATG4B inhibitor)
Cn1c(=O)c2c(nc(CN3CCN(C(=O)c4ccco4)CC3)n2Cc2ccc(F)cc2)n(C)c1=O	NRP1-CendR mod 28 (no result: CFTR F508del cor)
Cc1c(C)[n+](=O)c(C)c(C)n1[O-]	NRP1-CendR mod 29
CCOC(=O)c1c(C)cc(C)n2c1nc1ccccc12	SKN-1 block 40 (no result: CFTR F508del cor)
Cc1cc(C)c(OCCOCCN2CCCC2)c(C)c1	none
CCCc1cc(=O)n2[nH]c(C)nc2n1	none (no result: CFTR F508del cor)
CCN(CC)CCCN=Cc1c(O)n(-c2c(C)cccc2C)c(=O)c2ccccc12	none
COCCOC(=O)N1C(=O)[C@@]2(c3cc(C#CC4(O)CCCCCC4)ccc31)[C@H](C(=O)N1CCN(c3ncccn3)CC1)[C@H]1C(=O)O[C@H](c3ccccc3)[C@H](c3ccccc3)N1[C@@H]2c1ccccc1OCCO	none (no result: SKN-1 block, MPTP block, NRP1-CendR mod, ATG4B inhibitor)
O=C([C@@H]1[C@@H](CO)[C@@H]2Cn3c(ccc(-c4ccccc4F)c3=O)[C@H]1N2C(=O)C1CC1)N1CCCCC1	none (no result: SKN-1 block, MPTP block, NRP1-CendR mod, ATG4B inhibitor)
COc1ccc(OC)c(NC(=O)Nc2ccc(O)c3ccccc23)c1	NRP1-CendR mod 25
CO[C@@H]1CN(C)C(=O)c2cc(NC(=O)Nc3c(C)noc3C)ccc2OC[C@H](C)N(C)C[C@H]1C	none (no result: SKN-1 block, MPTP block, NRP1-CendR mod, ATG4B inhibitor)
C[C@H](c1ccccc1)N1C[C@H](COCc2ccccc2)Oc2cc(N3CC[C@@H](N(C)C)C3)ccc2S1(=O)=O	none (no result: ATG4B inhibitor)
O=C(/C=C(\O)c1ccc(Cl)cc1)C(=O)NNC(=O)C(O)(c1ccccc1)c1ccccc1	ATG4B inhibitor 42 (no result: CFTR F508del cor)
COc1ccccc1NC(=O)CSc1ccc(-c2ccccn2)nn1	CFTR F508del cor 8.1
Cc1cccc(/C(N)=N/OC(=O)c2ccc(Cl)cc2Cl)c1	none
c1cc2c3c(cccc3c1)C(N1CCOCC1)=N2	none
CCNCc1nc2cc(OC)c(OC)cc2c(=O)[nH]1	NRP1-CendR mod 28.0 (no result: CFTR F508del cor)
CCN(C(=O)COC(=O)c1cccc2ccccc12)c1c(N)n(Cc2ccccc2)c(=O)[nH]c1=O	CFTR F508del cor 18
COc1cccc(-c2cc(C(=O)Nc3nc4ccccc4s3)c3ccccc3n2)c1	SKN-1 block 46 (no result: CFTR F508del cor)
COc1cccc(C(=O)NCCS(=O)(=O)N2CCN(c3ccccc3)CC2)c1OC	NRP1-CendR mod 25 (no result: ATG4B inhibitor)
COc1ccc(-c2ccc(N(C)C)cc2)cc1[C@H]1[C@H]2C=CC[C@@H](C)[C@@H]2C(=O)N1Cc1ccccc1	none
COc1ccc(/C(C)=N/NC(=O)c2cccc(S(=O)(=O)N3CCCC3)c2)c(O)c1	CFTR F508del cor 9.8
NC(=O)C[n+]1cccc2ccccc21	NRP1-CendR mod 31.5
COc1cc(C(c2sc3nc(C)nn3c2O)N2CCN(c3ccccc3)CC2)cc(OC)c1OC (stereo not drawn)	CFTR F508del cor 8.5
C[C@H]1CN([C@@H](C)CO)C(=O)c2cc(C#CC3(O)CCCC3)cnc2O[C@H]1CN(C)S(C)(=O)=O	none (no result: SKN-1 block, MPTP block, NRP1-CendR mod, ATG4B inhibitor)
O=C(CN1CCOCC1)NCC[C@H]1CC[C@H](NC(=O)Nc2ccc(Cl)cc2)[C@@H](CO)O1	none (no result: SKN-1 block, MPTP block, NRP1-CendR mod, ATG4B inhibitor)
C[C@H]1CN([C@@H](C)CO)S(=O)(=O)c2ccc(C3=CCCCC3)cc2O[C@@H]1CN(C)C(=O)Cc1ccncc1	CFTR F508del cor 8.5 (no result: SKN-1 block, MPTP block, NRP1-CendR mod, ATG4B inhibitor)
CC(C)C#Cc1ccc2c(c1)O[C@H](CN(C)C(=O)C1CC1)[C@@H](C)CN([C@@H](C)CO)S2(=O)=O	none (no result: SKN-1 block, MPTP block, NRP1-CendR mod, ATG4B inhibitor)
O=S(=O)(Nc1cccnc1)c1ccccc1	none
CC(=O)N1CCc2cc(S(=O)(=O)N3CCCCC3C)ccc21 (stereo not drawn)	NRP1-CendR mod 35
Cc1ccc2c(c1)/C(=N/OC(=O)c1ccc(F)cc1)CCS2	none (no result: CFTR F508del cor)
C1CCc2c(nnc3c2-c2nonc2CC3)C1	none
COc1ccc(COc2cc(-c3cccc(OC)c3)nc3ccc(NC(=O)c4ccc(OC)cc4)cc23)cc1	CFTR F508del cor 8.2
CN1CCC(N(C)C(=O)c2ccc(Cl)c(S(=O)(=O)N(C)c3ccc(Cl)cc3)c2)CC1	NRP1-CendR mod 33
COc1ccccc1C(=O)NN(C)C1=NS(=O)(=O)c2ccccc21	NRP1-CendR mod 20

Bioassay records from PubChem.
